According to PubChem BioAssay AID434989 (The Scripps Research Institute Molecular Screening Center, 2010):
About 1,400 (0.42%) of roughly 330,000 compounds were called active.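 Rule for the calls: active = inhibition above its plate's threshold, mean inhibition of all tested compounds on the plate plus 3 SD (cut at about 37% in these data); inactive = the rest.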 Shown is part of a subset that was picked to be rich in actives.

The compounds below were run against Orexin/Hypocretin receptor type 1 (Homo sapiens) (UniProt O43613) (assay: OX1R (HCRTR1) antagonists, primary screen, fluorescence, CHO/OX1R cells, Fluo-8 calcium, orexin A (AID 434989;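 note: 0% = orexin A challenge wells and 100% = SB-334867-A antagonist wells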)). Conditions: Fluo-8 calcium fluorescence, at 5 µM, stronger effect = higher value.
Chain of Orexin/Hypocretin receptor type 1 (Homo sapiens) (O43613 whole entry, looked up): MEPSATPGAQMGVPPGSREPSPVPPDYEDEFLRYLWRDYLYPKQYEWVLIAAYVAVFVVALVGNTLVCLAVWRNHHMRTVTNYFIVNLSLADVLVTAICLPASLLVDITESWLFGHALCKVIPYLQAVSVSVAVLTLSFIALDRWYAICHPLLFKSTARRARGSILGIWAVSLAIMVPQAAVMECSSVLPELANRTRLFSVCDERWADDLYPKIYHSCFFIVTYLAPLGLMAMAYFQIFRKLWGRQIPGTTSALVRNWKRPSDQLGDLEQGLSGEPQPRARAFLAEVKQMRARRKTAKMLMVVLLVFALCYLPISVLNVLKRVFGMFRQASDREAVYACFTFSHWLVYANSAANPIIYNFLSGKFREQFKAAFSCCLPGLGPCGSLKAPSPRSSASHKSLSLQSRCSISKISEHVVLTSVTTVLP

inhibition, inactive:
C[C@H](CO)N1C[C@H](C)[C@H](CN(C)CC2CC2)Oc2ccc(NC(=O)CCN3CCOCC3)cc2C1=O 7.19%, O=C(O)CC1=C(Nc2ccccc2)C(=O)N(c2ccccc2)C1c1ccc(Cl)cc1 (stereo not drawn) -21.1%, COc1ccc(NC(=O)C2CCCN(S(=O)(=O)c3cccc4cccnc34)C2)cc1 (stereo not drawn) -34.5%, O=C(CNC(=O)c1cccnc1)N/N=C/c1cccnc1 1.04%, Cc1onc(-c2c(F)cccc2Cl)c1C(=O)OCC(=O)N1C(C)CCCC1C (stereo not drawn) -24.4%, COc1ccc2[nH]c3c(c2c1)CCN1C(=O)C(CC(=O)NCCCN(C)C)C[C@H](C(=O)N2CCOCC2)[C@@]31CCC1CCCC1 (stereo partly drawn) -21.8%, CN(C)C(=O)CCc1ccc2c3c([nH]c2c1)[C@]1(C)[C@@H](C(=O)N2CCOCC2)C[C@H](CC(=O)NCCc2ccccn2)C(=O)N1CC3 -9.61%, CCOC(=O)/C=c1\s/c(=C\c2ccc(C#N)cc2)c(=O)n1CC(=O)Nc1cccc(C)c1C 1.96%, COc1cccc2sc3cc(NCC[C@@H]4CCCN4C)ccc3c(=O)c12 -2.27%, O=C(COC(=O)c1ccc(F)c(S(=O)(=O)N2CCOCC2)c1)NCc1ccc2c(c1)OCO2 4.89%, CN(Cc1ccccc1)C(=O)COC(=O)/C=C/c1ccc2c(c1)OCO2 -11.9%, COc1cc(OC)c(C(=O)NNC(=O)c2ccccc2-n2cccc2)cc1OC -4.23%, O=C(Nc1cccc2cccnc12)c1cccc(Cl)c1 -10.3%, Oc1cccc(/C=N/Nc2ccc(Cl)nn2)c1O -18.9%, COc1ccc(-c2nc3cc(C)ccn3c2NC2CCCCC2)cc1SC1CCCCC1 25.4%, Cc1ccccc1OCC(=O)Nc1ccc2c(c1)ncn2C -11.8%, COc1ccccc1N(CCOc1ccccc1)S(=O)(=O)c1ccccc1 -0.89%, Cc1cccc(C(=O)N[C@H](C(=O)NCc2cccs2)C(C)C)c1 -7.31%, Cc1ccccc1NC(=S)NC(=O)Cc1ccc(Cl)cc1 17.1%, COC(=O)c1ccc(C)c(NC(=O)Cn2c(C)csc2=O)c1 -20%, O=C(Nc1cccc(Br)c1)c1ccc2snnc2c1 -1.56%, CCOC(=O)Cn1c(-c2cccnc2Cl)nc2ccccc21 -7.78%, O=C1NC(Cc2ccc(O)cc2)c2nc3ccc(Cl)cc3c(=O)n2-c2ccccc21 (stereo not drawn) -10%, CCN(CC(=O)Nc1ccccc1OC)C(=O)Cn1cnc2ccccc2c1=O -15.9%, O=C(O)c1ccccc1CSc1nc2ccccc2s1 -10.9%, O=C(CSc1ncnc2sccc12)NC1CCS(=O)(=O)C1 (stereo not drawn) -10.8%, CCNC(=S)N1CCN(S(=O)(=O)c2ccc(Cl)s2)CC1 -8.33%, O=C(COC(=O)c1ccc([N+](=O)[O-])o1)NC12CC3CC(CC(C3)C1)C2 -17.3%, CCN(C(=O)COC(=O)CCC(=O)c1cccs1)C1CCCCC1 -13.9%, C[C@]12c3[nH]c4ccc(Cl)cc4c3CCN1C(=O)[C@@H](CC(=O)NCCCn1ccnc1)C[C@@H]2C(=O)N1CCOCC1 -3.04%, COC(=O)[C@]1(Cc2ccccc2)N[C@H](CN(C)S(=O)(=O)c2ccc(OC(F)(F)F)cc2)[C@@H]2C(=O)N(C)C(=O)[C@@H]21 -30.2%, CCOC(=O)C1CCN(c2ncnc3c2oc2ccc(Br)cc23)CC1 -11.1%, O=C(NN=C1CCC(=NNC(=O)c2cccnc2)CC1)c1cccnc1 -6.2%, COc1ccc(/C=C/C(=O)OCC(=O)NC2CCCCCC2)cc1OC -27.2%, O=C(CC1SCCNC1=O)Nc1ccc(Cl)c(Cl)c1 (stereo not drawn) -14.2%, Cc1ccc(NC(=O)OCc2cncs2)cc1 -7.33%, CC(=O)NC(Cc1c[nH]c2ccccc12)C(=O)O (stereo not drawn) -1.34%, Cc1ccc(-n2[nH]c(C)c(/C=N/N3C(=O)c4cccc5cccc(c45)C3=O)c2=O)cc1 -11.8%, O=C(CNC(=O)c1ccccc1)Oc1ccc([N+](=O)[O-])cc1 -4.15%, O=C1CCC/C=C/C[C@@H](CC(=O)N(CCO)Cc2ccccc2)C(=O)NC[C@H](c2ccccc2)O1 -18%, Cc1ccc(O)c(NC(=O)COc2cc(C)ccc2C)c1 2.38%, CCOC(=O)C1CCCN(C(=O)CSc2nnc3nc(C)cc(C)n23)C1 (stereo not drawn) -14.2%, Cc1c(C(=O)Nc2cccc(S(=O)(=O)N3CCOCC3)c2)oc2ccccc12 -3.24%, COc1ccc(NC(=O)CNc2cc(S(=O)(=O)N3CCOCC3)ccc2N2CCOCC2)c(OC)c1 -10.3%, CSc1ccc(NC(=O)/C=C/C(=O)O)cc1 -13%, CC(NC(=O)COC(=O)Cn1cc(C(F)(F)F)ccc1=O)c1ccccc1 (stereo not drawn) -5.69%, COc1ccc(CNc2nc(NCc3ccc(OC)cc3)c3ncn(C4CCCC4)c3n2)cc1 -5.92%, Cc1ccc(C)c(N2CCN(C(=O)CCc3nc(-c4cccc(C(F)(F)F)c4)no3)CC2)c1 -15.5%, Cc1cc(N2C(=O)C(O)=C(C(=O)c3ccc(C)o3)C2c2ccc(OCc3ccccc3)cc2)no1 (stereo not drawn) -19.8%, O=C(NNS(=O)(=O)c1c(F)cc(F)c(Cl)c1F)C12CC3CC(CC(C3)C1)C2 4.78%, COc1ccc2sc(-c3ccc(N(C)C)cc3)c(-c3ccc4cc[nH]c4c3)c2c1 1.84%, Cc1ccc(S(=O)(=O)Nc2ccc3c(c2)C(=O)N([C@H](C)CO)C[C@@H](C)[C@@H](CN(C)C(=O)Nc2cccc4ccccc24)O3)cc1 1.83%, CC(C)n1cnc2c(NCc3ccccc3)cc(N[C@@H](CO)Cc3ccccc3)cc21 -6.91%, COc1ccc(CN2C(CC(=O)Nc3cccnc3)c3ccc(C(F)(F)F)cc3S2(=O)=O)cc1 (stereo not drawn) -16.2%, O=C1/C(=C\c2ccsc2)NC(=S)N1c1ccccc1 -19.5%, COCCn1c(C)cc(C(=O)CN2c3cccc4cccc(c34)S2(=O)=O)c1C -15.1%, O=C(C[C@H]1C[C@H](C(=O)N2CCOCC2)[C@@]2(CCC3CCCC3)c3[nH]c4ccc(Cl)cc4c3CCN2C1=O)NCc1ccco1 21.8%, COc1ccccc1/C=N/Nc1nc(C)c(C(C)=O)s1 -4.69%, O=C(CN1C(=O)NC2(CCOc3ccccc32)C1=O)Nc1cccc([N+](=O)[O-])c1 (stereo not drawn) -4.96%, Fc1ccccc1/C=N/n1c(-c2cccnc2)n[nH]c1=S -5.34%, CCN([C@H](CO)C(C)C)S(=O)(=O)c1ccccc1Br 1.51%, CCOC(=O)Cn1c(=O)oc2cc(S(=O)(=O)N(C)Cc3ccco3)ccc21 -12%, COc1ccc(-c2sc3ccc(OC)cc3c2C#Cc2ccccn2)cc1 -20.1%, Cc1ccc(S(=O)(=O)N2CCN(c3ncnc4ccccc34)CC2)cc1 38.9%

inhibition, active:
CN(C(=O)CN(CCO)CC(=O)N(C)C(C)(C)Cc1ccccc1)C(C)(C)Cc1ccccc1 68.2%, CCCCCCCC(=O)NC(Nc1ccccc1OC)C(Cl)(Cl)Cl (stereo not drawn) 51.6%, Cc1cc(-c2ccc(C)c(S(=O)(=O)NC(C)Cc3ccco3)c2)on1 (stereo not drawn) 59.1%, CCOc1ccc(CCNC(=O)C(CC)n2nc(C)n3c(cc4sccc43)c2=O)cc1OCC (stereo not drawn) 64.5%, N#CC(=C1SC=CS1)c1nc(-c2ccccc2)cs1 89.5%, CCCc1nc2c(c(=O)c3ccccc3n2C)c(=O)n1C1CCCCCC1 41.5%, COC(=O)c1sc(-c2ccc(C(C)(C)C)cc2)cc1NC(=O)/C=C/C(=O)O 55.5%, CC1(C)C=Cc2c(ccc3c2OC[C@@H](c2ccc(O)cc2O)C3)O1 47.2%, O=C(N/N=C/c1sc(N2CCCCC2)nc1-c1cccs1)c1cccnc1 44.9%, Fc1ccc2[nH]c3c(N4CCSCC4)ncnc3c2c1 52.4%, COc1ccc(C(=O)NC2CCCc3c2cnn3-c2cccc(C)c2C)c(OC)n1 (stereo not drawn) 44.8%, COc1cc(OC)cc(C(=O)N[C@H](C(=O)OCC(=O)NC(C)c2ccccc2)C(C)C)c1 (stereo partly drawn) 59%, CN(C)c1ccc(/C=C2\NC(=S)N(Cc3ccccc3)C2=O)cc1 91.7%, C=CCC1(CC=C)CCCN1C(=O)c1cc(COc2ccc(-n3cncn3)cc2)on1 34.5%, CCCN(CC(=O)Nc1ccccc1OC)C(=O)CCC(=O)c1ccc(F)cc1 44.7%, CCC(C(=O)Nc1ccc(C(C)C)cc1)c1ccccc1 (stereo not drawn) 62.9%, C/C(N)=C(/C#N)C(=O)COC(=O)c1cc(-c2ccc(C)cc2)nc2ccccc12 47.2%, CC(=O)c1c(C)[nH]c(C(=O)COC(=O)c2cccc(S(=O)(=O)N(C)c3ccccc3)c2)c1C 63.5%, N#C/C(=C/c1ccc(N2CCCCC2)o1)C(=O)NCCc1c[nH]c2ccccc12 61.6%
